# Experimental data taken from PubChem BioAssay (Tox21).
# A number with no mark means an inactive call. Calls of active or inactive are those of the source. The call rests on the fitted dose curve; in most records, active means well fitted curve in the direction sought with a large enough effect in the repeat runs; inconclusive means weak or mixed curves; inactive means flat fitted curve, though single readings scatter.
# Experiment: qHTS assay to test for compound auto fluorescence at 535 nm (green) in HepG2 cell free culture (AID 720686)
# Conditions: Cell-free medium, green autofluorescence 485/535 nm; series mostly up to 91.3 µM
# From the text: U.S. Tox21 Program National Center for Advancing Translational Sciences [NCATS] NIH Chemical Genomics Center [NCGC] U.S. Environmental Protection Agency [EPA] National Institutes of Environmental Health Sciences [NIEHS] National Toxicology Program [NTP] U.S. Food and Drug Administration [FDA] Tox21 Assay Overview: Compound auto fluorescence often interferes with screening of the compound library against various biological targets and signaling pathways. Some of these compounds may have fluorophoric properties. Such properties may interfere with the assay outputs resulting in false positives and/or negatives. To decrease such complications and ensure the compound activities are relevant in terms of biological response, the Tox21 10K compound library was screened for auto fluorescence. From the fluorophores used as reporter signals in our screening assays, the auto fluorescence equivalencies of compounds against three fluorophores have been evaluated: Triamterene, Fluorescein and Rose Bengal sodium for blue, green and red fluorescence, respectively. The fluorescence intensities were measured using Excitation/Emission wavelengths at 405/460nm, 485/535nm and 540/590nm for blue, green and red labels, respectively. This assay includes the green fluorescence data.
# Tox21 Assay Protocol Summary: 5 uL of culture medium (MEM containing 10% FBS) per well was dispensed into black wall/clear bottom 1536-well plates using a Multidrop Combi Dispenser (ThermoFisher Scientific, Waltham, MA). After 23 nL compound or DMSO vehicle was transferred into assay plate by a pintool work station (Kalypsys, San Diego, CA), fluorescence intensities in the assay plates were measured by an Envision (PerkinElmer, Shelton, CT) plate reader using three labels for measuring blue, green and red fluorescence at […] 460, 535 and 590nm respectively.
# On the % scale 0 is the no-effect control and ±100 the full control effect.
SMILES,outcome,"fluorescence, % of fluorescein control"
NC(N)=NN=C(/C=C/c1ccc([N+](=O)[O-])o1)/C=C/c1ccc([N+](=O)[O-])o1,inactive,–
N[C@H]1C(O)O[C@H](CO)[C@H](O)[C@@H]1O (stereo not given in full),inactive,–
c1ccc(CNCc2ccccc2)cc1,inactive,–
FC(F)(F)C(F)(F)C(F)(F)C(F)(F)C(F)(F)C(F)(F)CCI,inactive,–
OCC1CC2CC1C1CCC(CO)C21 (stereo not given),inactive,–
CCOC(=O)[C@H](CCc1ccccc1)N[C@H]1CCc2ccccc2N(CC(=O)O)C1=O,inactive,–
CC(=O)O[C@@H]1C(=O)O[C@@H]2[C@H]1OC(=O)[C@@H]2OC(C)=O,inactive,–
CCCC(C)C,inactive,–
SC1CCCC1,inactive,–
CCOc1cc(OCC)c(C(=O)CCC(=O)O)cc1OCC,inactive,–
Cc1c(Cn2ccnc2)c2ccccc2n1CCC(=O)O,inactive,–
CC(C)(C)c1cc(CCC(=O)OCC(COC(=O)CCc2cc(C(C)(C)C)c(O)c(C(C)(C)C)c2)(COC(=O)CCc2cc(C(C)(C)C)c(O)c(C(C)(C)C)c2)COC(=O)CCc2cc(C(C)(C)C)c(O)c(C(C)(C)C)c2)cc(C(C)(C)C)c1O,inactive,–
CC(C)(C)c1cc(O)c(C(C)(C)C)cc1O,inactive,–
COC(=O)CSc1cc(N=c2sc(=O)n3n2CCCC3)c(F)cc1Cl,inactive,–
Cc1cc(C)c(S(=O)(=O)O)cc1N=Nc1cc(S(=O)(=O)O)c2ccccc2c1O,inactive,–
O=C(Nc1ccccc1)OCC(CN1CCCCC1)OC(=O)Nc1ccccc1 (stereo not given),–,0.0354% [at 18.6 µM]
CN1CCC(OC(c2ccccc2)c2ccccc2)CC1,–,-0.14% [at 18.6 µM]
CCCCCCCCCC=O,inactive,–
CC(Cc1cccc(C(F)(F)F)c1)NCCOC(=O)c1ccccc1 (stereo not given),inactive,–
CC1(C)[C@H]2CC[C@]1(C)[C@H](O)C2,inactive,–

SMILES,outcome,"fluorescence, % of fluorescein control"
CC(C)(C)C(=O)OCOP(=O)(COCCn1cnc2c(N)ncnc21)OCOC(=O)C(C)(C)C,inactive,–
Cc1cc(NC(=O)C(=O)O)cc(C)c1Oc1ccc(O)c2c1CCC2,inactive,–
CCOc1ccc2[nH]cc(C(=O)NCc3ccccc3)c(=O)c2n1,inactive,–
C[C@@H](C1=C(CCN(C)C)Cc2ccccc21)c1ccccn1,inactive,–
CC[C@H](C)[C@@H](C(=O)O)n1sc2ccccc2c1=O,inactive,–
Nc1ccc(C(=O)Nc2ccccc2N)cc1,inactive,–
ClC(Cl)(Cl)c1ccc(C(Cl)(Cl)Cl)cc1,inactive,–
O=S1(=O)c2cccc3cccc(c23)N1CCCN1CCN(c2ccc(F)cc2)CC1,inactive,–
C=CC(=O)OCCOC(=O)CCC(=O)O,inactive,–
CN1CCN(C2=Nc3ccccc3Sc3ccc(Cl)cc32)CC1,inactive,–
CC(C(=O)O)c1ccc(C(=O)c2ccccc2)s1 (stereo not given),–,0.146% [at 18.6 µM]
Cn1c(NCCN(CCO)CCCc2ccc([N+](=O)[O-])cc2)cc(=O)n(C)c1=O,inactive,–
COC(Cc1ccccc1)OC,inactive,–
CC(=O)NCCCS(=O)(=O)O,inactive,–
O=C1[C@H](CC[C@H](O)c2ccc(F)cc2)[C@@H](c2ccc(O)cc2)N1c1ccc(F)cc1,inactive,–
CC/C(=C\C(=N/O)C(N)=O)C(C)[N+](=O)[O-] (stereo not given),inactive,–
Cc1ccc(C)o1,inactive,–
CCCCOC(=O)c1ccccc1C(=O)OCC(CC)CCCC (stereo not given),inactive,–
Cc1ccccn1,inactive,–
COc1cc(C(C)(C)C)c(O)c(C(C)(C)C)c1,inactive,–
